Hits are enriched below; roughly 1.8% of the tested compounds scored in any of these assays.
MIN6 prolif-1 – inducers of MIN6 beta-cell proliferation, primary screen, ATP luminescence, uHTS; MIN6 cells proliferation, ATPlite luminescence, 48 h; cells starved in 0.2% serum; 100% = growth in 10% serum; proliferation, % at 10 µM; 330,000 compounds, 0.29% hits; AID 2380, 2010;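 active = compounds whose signal lies at least 3.5 SD above the mean of all wells on their plate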;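 also: 0% = DMSO-treated cells in low-serum medium and 100% = 10% serum control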
VLA-4 inh – inhibition in human VLA-4 binding assay, primary screen, VLA-4 allosteric modulator project, MLPCN library, flow cytometry, VLA-4 expressing cells. Integrin alpha-4 (Homo sapiens), P13612. 330,000 compounds, 0.2% hits. ligand binding flow cytometry. AID 2557, 2010. inhibition, % (about 7 µM as worked out from the volumes in the protocol); in the data active = inhibition above about 50%
CendR NRP1 mod – modulators of CendR peptide binding to NRP-1, primary screen, biochemical, fluorescence polarization, uHTS; 360,000 compounds, 0.85% hits; Neuropilin-1 (Homo sapiens), O14786; inhibition, % at 25 µM; AID 602438, 2012; FAM-RPARPAR peptide binding to NRP-1;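 active = inhibition or corrected inhibition above about 18%, plus a signal ratio from 0.5 to 1.5, limit read from the data, passing the limit was not always enough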
A3G deaminase – APOBEC3G DNA deaminase inhibitors, primary screen, biochemical, fluorescence, single-stranded DNA substrate, uHTS. DNA dC->dU-editing enzyme APOBEC-3G (Homo sapiens), Q9HC16. recombinant A3G, ssDNA deamination FAM/TAMRA fluorescence. inhibition, % at 20 µM. 330,000 compounds, 0.28% hits;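 active = inhibition of at least 40% at 20 µM, with no more than 30% in the related APOBEC3A deaminase screen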;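 also: plate controls were DMSO wells with A3G for no effect and wells lacking A3G enzyme for full effect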
Target sequence (Q9HC16 whole entry, looked up): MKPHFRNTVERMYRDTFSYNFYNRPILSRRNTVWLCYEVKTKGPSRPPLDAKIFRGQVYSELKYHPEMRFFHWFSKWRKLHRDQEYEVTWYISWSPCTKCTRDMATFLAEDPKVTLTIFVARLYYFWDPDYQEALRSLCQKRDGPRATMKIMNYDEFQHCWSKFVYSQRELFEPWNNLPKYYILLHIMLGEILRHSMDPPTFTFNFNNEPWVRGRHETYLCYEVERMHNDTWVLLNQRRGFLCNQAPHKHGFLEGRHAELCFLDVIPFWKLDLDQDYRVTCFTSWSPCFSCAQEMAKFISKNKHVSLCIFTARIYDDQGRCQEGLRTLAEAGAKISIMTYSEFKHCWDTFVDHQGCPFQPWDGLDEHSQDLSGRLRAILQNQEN
A3A deaminase – APOBEC3A ssDNA deaminase inhibitors, primary screen, selectivity assay for APOBEC3G inhibitor project, biochemical, FAM/TAMRA oligo cleavage fluorescence. recombinant A3A, FAM/TAMRA ssDNA deamination fluorescence. inhibition, % at 20 µM. 330,000 compounds, 0.41% hits. AID 493011, 2011;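 active = at least 40% inhibition at 20 µM here, with at most 30% in a related deaminase screen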;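 also: plate controls were A3A with DMSO for no effect and wells lacking A3A enzyme for full effect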
Target sequence (P31941 whole entry, looked up): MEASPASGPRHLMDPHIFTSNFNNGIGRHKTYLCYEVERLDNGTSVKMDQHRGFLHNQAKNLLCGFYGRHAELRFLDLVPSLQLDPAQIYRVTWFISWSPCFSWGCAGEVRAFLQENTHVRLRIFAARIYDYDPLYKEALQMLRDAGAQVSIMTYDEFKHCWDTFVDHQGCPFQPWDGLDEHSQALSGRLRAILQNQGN
MIN6 prolif-2 – inducers of beta-cell proliferation in MIN6, confirmation, MIN6 cells, mouse; ATPlite luminescence, 48 h; cells kept in 0.2% serum; scaled between 0.2% and 10% serum; 920 tested, under 10 active; proliferation increase, % at 50 µM; shares compounds with MIN6 prolif-1;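 active = proliferation increase above 40% at any of the four tested concentrations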
* hit, by the source's call.

COc1ccc(N(CCC(=O)Nc2ccccc2F)S(=O)(=O)c2ccc(C)cc2C)cc1 was read as MIN6 prolif-1 -5.7, VLA-4 inh -0.4, CendR NRP1 mod -8.2, A3G deaminase 12.3 and A3A deaminase -0.4.
Screening CC(=O)N1CCN(CC(O)Cn2c3ccccc3c3ccccc32)CC1 (centres undefined) returned MIN6 prolif-1 6.6*, VLA-4 inh 11.7, CendR NRP1 mod -1.4, A3G deaminase -12.0, A3A deaminase -6.2 and MIN6 prolif-2 -5.8.
`Oc1ccc(C(=S)N2CCN(Cc3ccccc3)CC2)cc1` gave MIN6 prolif-1 3.5, VLA-4 inh -9.6, CendR NRP1 mod 0.9, A3G deaminase 39.2 and A3A deaminase 5.2.
Nc1ccccc1N=c1ssnc1Cl was read as CendR NRP1 mod -8.0.
`Cc1cc(=O)n2[nH]c(SCc3ccccc3)nc2n1` gave MIN6 prolif-1 8.3*, VLA-4 inh 18.8, CendR NRP1 mod 7.5, A3G deaminase -9.3, A3A deaminase 1.3 and MIN6 prolif-2 -1.1.
Screening O=C(Nc1ccccc1Cl)NC1(C(=O)NCC2CCCO2)CCCCC1 (centres undefined) returned MIN6 prolif-1 0.0, VLA-4 inh -3.8, CendR NRP1 mod 8.8, A3G deaminase -6.4 and A3A deaminase -0.2.
CCOC(=O)C1=C(COC(=O)c2sccc2C)NC(=O)NC1C (centres undefined) was read as MIN6 prolif-1 11.4*, VLA-4 inh -2.8, CendR NRP1 mod 9.8, A3G deaminase -5.6, A3A deaminase -0.7 and MIN6 prolif-2 3.7.
CN(NC(=O)Nc1ccc(Cl)cc1)c1ncc(C(F)(F)F)cc1Cl was read as MIN6 prolif-1 -5.5, VLA-4 inh 4.9, CendR NRP1 mod 6.5, A3G deaminase 5.2 and A3A deaminase 8.9.
Cc1ccc2c(C)nc(Nc3nc(CSc4nnc(C)s4)cc(=O)[nH]3)nc2c1 was read as MIN6 prolif-1 -3.9, VLA-4 inh 2.9, CendR NRP1 mod 0.8, A3G deaminase 7.1 and A3A deaminase 6.6.
For NC(=O)C1=C[C@H](c2ccc(C(F)(F)F)cc2)C[C@H](OCCCCO)O1 the results were MIN6 prolif-1 0.3, VLA-4 inh -7.6, CendR NRP1 mod 10.9, A3G deaminase -4.0 and A3A deaminase -1.4.
For CCn1c(C)nc2cc(C(=O)N/N=C/c3ccc(OC)cc3)ccc21 the results were MIN6 prolif-1 7.8*, VLA-4 inh 10.6, CendR NRP1 mod -1.9, A3G deaminase -2.8, A3A deaminase 1.5 and MIN6 prolif-2 2.6.
`COc1ccc(CCC(=O)OCC(=O)NCc2ccc(OC)c(OC)c2)cc1OC` gave MIN6 prolif-1 9.2*, VLA-4 inh 0.8, CendR NRP1 mod 10.9, A3G deaminase 1.7, A3A deaminase 0.3 and MIN6 prolif-2 2.4.
`CCCn1c(N)c(C(=O)COC(=O)/C=C/c2ccc(OC(F)F)c(OC)c2)c(=O)[nH]c1=O` gave MIN6 prolif-1 7.4*, VLA-4 inh 9.3, CendR NRP1 mod 18.4, A3G deaminase -1.9, A3A deaminase 1.6 and MIN6 prolif-2 -1.4.
Screening CC(=O)N1CCN(C(=O)CCN(c2ccccc2)S(=O)(=O)c2ccc(C)cc2)CC1 returned MIN6 prolif-1 -3.2, VLA-4 inh 8.0, CendR NRP1 mod -1.6, A3G deaminase -1.4 and A3A deaminase 1.8.
`CCc1onc(C)c1C(=O)O` gave MIN6 prolif-1 7.5*, VLA-4 inh 10.1, CendR NRP1 mod -2.4, A3G deaminase -7.5, A3A deaminase -5.2 and MIN6 prolif-2 -2.9.
`CC(NS(=O)(=O)c1ccc(Cl)cc1)C(=O)N1CCOCC1` (centres undefined) gave MIN6 prolif-1 0.0, VLA-4 inh 7.1, CendR NRP1 mod 5.1, A3G deaminase -0.3 and A3A deaminase 4.2.
CC(c1ccccc1)N1C(=O)C2C3C=CC(C4CC34)C2C1=O (centres undefined) was read as MIN6 prolif-1 -2.7, VLA-4 inh 7.2, CendR NRP1 mod 11.1, A3G deaminase 0.8 and A3A deaminase 2.1.
COc1ccc(CNC/C=C/c2ccccc2)cc1 was read as MIN6 prolif-1 7.6*, VLA-4 inh 5.7, CendR NRP1 mod 2.0, A3G deaminase -14.1, A3A deaminase -5.8 and MIN6 prolif-2 -5.7.
CC1(C)CC(=O)C=C(Nc2cccc(F)c2)C1 was read as MIN6 prolif-1 -3.7, VLA-4 inh 4.1, CendR NRP1 mod -17.6, A3G deaminase -7.5 and A3A deaminase -3.4.
`CCOc1ccccc1C(=O)NCC(=O)Nc1ncccc1C` gave MIN6 prolif-1 11.8*, VLA-4 inh 1.4, CendR NRP1 mod 8.3, A3G deaminase -5.7, A3A deaminase -2.0 and MIN6 prolif-2 -0.8.
CC(=O)Nc1ccc(/C=C/c2nc(-c3ccccc3O)n[nH]2)cc1 was read as MIN6 prolif-1 7.3, VLA-4 inh -3.0, CendR NRP1 mod 0.5, A3G deaminase -2.9 and A3A deaminase 1.7.
Screening C=CCn1cc([N+](=O)[O-])nc1C returned MIN6 prolif-1 7.8*, VLA-4 inh 1.8, CendR NRP1 mod -6.5, A3G deaminase -0.8, A3A deaminase -0.9 and MIN6 prolif-2 -2.6.
CCN1C(=O)/C(=C/c2cccs2)N(C)C1=S was read as MIN6 prolif-1 0.8, VLA-4 inh 19.3, CendR NRP1 mod -0.3, A3G deaminase -1.3 and A3A deaminase 0.6.
For CCOC(=O)C1=C(COC(=O)/C=C/c2ccccc2F)NC(=O)NC1C (centres undefined) the results were MIN6 prolif-1 12.4*, VLA-4 inh 7.8, CendR NRP1 mod -3.2, A3G deaminase -6.7, A3A deaminase -0.8 and MIN6 prolif-2 -2.0.
For CNC(=O)NC(=O)CSc1ccc(S(=O)(=O)N2CCOCC2)cn1 the results were MIN6 prolif-1 0.9, VLA-4 inh 33.5, CendR NRP1 mod -0.5, A3G deaminase -1.9 and A3A deaminase 11.8.
`COc1cc(-c2noc(C)c2C#CC2(O)CCCCC2)cc(OC)c1OC` gave MIN6 prolif-1 11.9*, VLA-4 inh 18.8, CendR NRP1 mod -5.1, A3G deaminase -5.8, A3A deaminase -1.5 and MIN6 prolif-2 -6.4.
